Compound activity from PubChem BioAssay.
Hits are enriched below; roughly 2.1% of the tested compounds scored in any of these assays.
Giardia killer: kills Giardia lamblia | AID 540267 | 340,000 tested, 0.15% active | Giardia lamblia trophozoite viability | activity change, % at 7.66 µM, hits read low; in the data active = activity change below about -80%; inconclusive = between about -30% and that limit;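 also: parasites exposed to compound for two days anaerobically before the ATP read; % is scaled to controls: 0 for no effect and ±100 for the full control effect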
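Trophozoite viability was measured as ATP-dependent luminescence, read 15-30 min after reagent addition. Before that, parasites at 100 cells/well were exposed to compounds for 48 h, anaerobically, at 37 deg C.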
B2AR arrestin: beta2AR (human) beta-arrestin recruitment activity | P07550 | beta-arrestin recruitment to beta2AR, cell-based reporter | Potency, µM (top dose mostly 46.1 µM), for inactives: at the top dose activation, most hits filed as activators | 330,000 tested, 0.02% active | AID 492947;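 also: potency is read from the fitted curve at half-maximal effect; 0% = DMSO controls and full agonism = EC100 isoproterenol or metaproterenol; nearly all actives have a fitted effect of over 65% in size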
ClpP mod: qHTS Assay for Activators of ClpP; purified B. subtilis ClpP, FRET peptide cleavage, 20 min; Potency, µM (highest dose often 57.5 µM), for inactives: at the top dose activity change, negative = active; 340,000 tested, 1.9% active; active = well fitted falling curve with a large enough effect; inconclusive = small, poorly fitted or top-dose-only effect; inactive = no such curve, though single readings can be large or run the other way; also: potency is read from the fitted curve at half-maximal effect; the source files actives as falling curves though it sought activators and does not explain the sign; nearly all actives have a fitted effect of over 65% in size
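Buffer: 100 mM Tris/HCl pH8, 100 mM KCl, 0.05% low protease BSA, 2.5% glycerol, 0.01% Tween-20. ClpP 10 microg/mL final; 20 min RT; delta FRET normalized to ADEP and DMSO controls.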
Mito fusion act: mitochondrial division inhibition or fusion activation. S. cerevisiae fusion-defective mutant growth rescue, CellTiterGlo 48 h. Potency, µM (titrated, usually from 46.1 µM), for inactives: top-dose growth rescue (activation), actives largely listed as activators. 320,000 tested, 0.23% active. AID 485298; also: potency is read from the fitted curve at half-maximal effect; % of control where 0% means no effect; nearly all actives have a fitted effect of over 45% in size
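Growth-rescue viability read-out: after 48 h at the non-permissive 37C in glycerol/ethanol YPEG, yeast mitochondrial fusion mutants are measured by CellTiterGlo luminescence; compounds (23 nl pinned per well) restoring growth score as division inhibitors or fusion activators.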
uPA generation: inhibitors of cell surface uPA generation. 330,000 tested, 0.31% active. Potency, µM (titrated, usually from 38.3 µM), for the others: at the top dose activity change, negative = inhibition, actives largely listed as inhibitors. cell surface uPA generation assay, qHTS. AID 540303; active = well fitted inhibition curve with a large enough effect; inconclusive = small, poorly fitted or top-dose-only effect; inactive = no such curve, though single readings can be large or run the other way; tested in mouse RAW 264.7 cells; also: potency is read from the fitted curve at half-maximal effect; % is scaled to controls: 0 for no effect and ±100 for the full control effect; nearly all actives have a fitted effect of over 55% in size
p53 reactivation: restores transcriptional activity of mutant p53; AID 504706; H1299 p53-A138V BP100-luciferase reporter, luminescence, 24 h; 320,000 tested, 0.063% active; Potency, µM (series often up to 92.2 µM), inactives show at the highest dose activity change, positive = activation, actives largely listed as activators; also: potency is read from the fitted curve at half-maximal effect; % of control where 0% means no effect; nearly all actives have a fitted effect of over 45% in size
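p53-null H1299 cells stably carrying temperature-sensitive p53-A138V and a BP100-luciferase reporter were pinned with compounds (4-point, 1:5 series) and held 24 hrs at 37 deg C. Luminescence was read 10 min after detection reagent.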
Active calls of the source: *; ? = inconclusive; nt = no result shown. Unless noted, calls follow the shape of the dose curve; as a rule, active = well fitted curve in the direction sought with a large enough effect; inconclusive = small, poorly fitted or top-dose-only effect, or another doubt; inactive = no such curve, though single readings can be large; an effect the other way counts as inactive or inconclusive.

SMILES	Giardia killer	B2AR arrestin	ClpP mod	Mito fusion act	uPA generation	p53 reactivation
CCC(=O)Nc1nc2ccc3nc(C)sc3c2s1	-1	0%	0%	18%	10%	?
Cc1cnc(C)c(Nc2nc(C(N)Cc3ccc(Cl)cc3)cs2)n1 (configuration not stated)	nt	nt	-2%	nt	nt	nt
C[C@H]1CC[C@H]2C(=O)N3[C@H](c4ccccc4Br)[C@@H](C)CC[C@H]3C(=O)N2[C@@H]1c1ccccc1Br	nt	-2%	nt	22µM*	nt	-2%
CC(C)(C)OC(=O)N1CCC(c2c(C(=O)NCc3cccc(Cl)c3)cnn2-c2ccc(F)cc2)CC1	nt	nt	0%	nt	nt	nt
Cc1c(C(=O)c2ccc(Cl)cc2Cl)cnc2cc3c(cc12)OCO3	1	3%	-2%	13µM*	4%	5%
Cc1ccc2oc(-c3ccccc3)nc2c1	-4	-1%	14µM*	-2%	3%	?
COC(=O)c1ccc(OC)c(Cn2c(=O)n(-c3cccc(Cl)c3)c(=O)c3c2c2cc(C)ccc2n3C)c1	nt	nt	4%	nt	nt	nt
Cc1nnc2c(Oc3ccccc3)nc3ccccc3n12	1	0%	-3%	1%	-3%	4%
CCOC(=O)Cc1c(C)nc2c(-c3ccccc3)c(-c3ccccc3)[nH]n2c1=O	-9	0%	22µM*	-3%	nt	4%
CC(C)(C)S(=O)N1Cc2cc(C(=O)NCC(F)(F)F)nc(-c3cccc(-c4cccc(F)c4)c3)c2[C@H]1CCO (some centres not stated)	nt	nt	5%	nt	nt	nt
O=C(Cc1ccc(Cl)cc1)Nc1ncc([N+](=O)[O-])s1	-91*	0%	nt	-21%	7%	?
CC1=C(c2ccc(F)cc2)[N+](=O)C(C)(C)N1[O-]	-9	0%	nt	13µM*	-2%	-7%
COc1cc(CN2C[C@@H](CO)O[C@@H](n3cnc4c(NCC(C)C)ncnc43)C2)cc(OC)c1OC	nt	nt	2%	nt	nt	nt
O=C(NC1CCC(O)CC1)c1ccc(-c2ccc(Cl)cc2)o1 (configuration not stated)	-4	0%	25µM*	-11%	-1%	18%
CN(C)c1oc(-c2ccccc2Cl)nc1P(=O)(c1ccccc1)c1ccccc1	19	0%	20µM*	19%	-3%	-6%
CCn1c(=O)c(=O)[nH]c2cc(C(=O)NC3CCCc4ccccc43)ccc21 (configuration not stated)	18	0%	32µM*	-5%	-13%	12%
COc1ccc(C(=O)O/N=C(\N)c2ccccc2)c(OC)c1	2	-1%	7%	5%	4µM*	nt
COc1ccc(OC)c(NCc2nnc(-c3ccccc3)o2)c1	9	0%	nt	-1%	4%	6%
Cc1cc(=O)[nH]c2ccccc12	-15	0%	-17%	-3%	2%	-4%
Cc1ccc(CNC(=O)CN2C(=O)C3(SCC(=O)N3c3cc(C)cc(C)c3)c3ccccc32)cc1 (configuration not stated)	nt	nt	1%	nt	nt	nt
Cc1ccc(Cl)cc1NC(=O)CCCN1C(=O)CCn2nc(-c3cn(C)c4ccccc34)cc21	nt	nt	-18%	nt	nt	nt
CCCCOc1cccc(C(=O)N(Cc2sccc2C)C2CCS(=O)(=O)C2)c1 (configuration not stated)	nt	nt	-1%	nt	nt	nt
COc1ccc(-c2ccnc3nc(N4CCN(c5ccccc5)CC4)nn23)cc1	5	0%	1%	13µM*	3%	7%
COC(=O)c1ccccc1NC(=O)N[C@@H](C)C(=O)OC	0	0%	28µM*	-5%	3%	-1%
COc1ccccc1-c1nnc(-c2ccc(N3CCOCC3)cc2)o1	-16	0%	18µM*	11%	1%	8%
SMILES	Giardia killer	B2AR arrestin	ClpP mod	Mito fusion act	uPA generation	p53 reactivation
CCOc1ccccc1NC(=O)NCCn1c(=O)oc2ccc(C)cc21	nt	nt	0%	nt	nt	nt
CC(=O)c1ccc(NC(=O)Cn2c(=O)c3cccn3c3ccccc32)cc1	nt	nt	-4%	nt	nt	nt
CC(=O)N1c2ccc(S(=O)(=O)NCC3CCC(C(=O)Nc4cc(C)ccc4C)CC3)cc2CC1C (configuration not stated)	nt	nt	1%	nt	nt	nt
NS(=O)(=O)c1cccc(NC(=O)COC(=O)CCSc2ccccc2)c1	1	-2%	16µM*	-9%	-7%	0%
COc1ccc(-c2cc(C(F)(F)F)nc(SCC(=O)NCc3cccs3)n2)cc1	-1	0%	35µM*	0%	nt	5%
CC(C)CNC(=O)c1c2c(nc3ccccc13)-c1ccccc1CC2	5	0%	28µM*	3%	-2%	3%
CN1CCC(=NNC(=O)C(=O)NC2CCCCC2)CC1	22	0%	1%	-3%	3%	2%
COc1ccc2c(=O)c(-c3ccc(OC)c(OC)c3)coc2c1	4	-1%	3%	-2%	-24%	5%
CC(=NN=C(C)c1ccc(O)cc1)c1ccc(O)cc1	0	nt	nt	nt	-7%	nt
Cc1cc(C)cc(OC(=O)c2cc(-c3ccc4c(c3)OCCO4)on2)c1	nt	nt	32µM*	nt	nt	nt
CN1CCN(CCCNC(=O)c2ccc(CSCc3cccc(Cl)c3)o2)CC1	29	0%	14µM*	-3%	-10%	-5%
O=C(Nc1nc2ccccc2s1)c1cc(-c2ccco2)nc2ccccc12	5	0%	18µM*	3%	8%	10%
O=C(NCc1ccccc1)c1ccc(CSc2nc3cccnc3n2Cc2cccc(F)c2)cc1	nt	nt	4%	nt	nt	nt
Nc1ccc2nc(-c3ccc(Cl)cc3)[nH]c2c1	-19	-1%	5%	-2%	4.5µM*	?
COC(=O)/C=C/C(=O)N1CCN(c2ccccc2C)CC1	1	0%	-2%	-9%	11µM*	15%
COc1ccc(CC(=O)NCc2ccccc2)cc1S(=O)(=O)N1CCOCC1	29	0%	0%	0%	1%	0%
CCOC(=O)C1=C(C)N=c2s/c(=C/c3cccc([N+](=O)[O-])c3O)c(=O)n2C1c1ccc(OC)cc1OC (configuration not stated)	-80*	0%	nt	-6%	2%	8%
Cc1nc2c(ccc3nc(NC(=O)C(c4ccccc4)c4ccccc4)sc32)s1	-22	0%	2%	7.1µM*	4%	4%
COc1ccc(-n2nc3ccc(NS(C)(=O)=O)cc3n2)cc1Cl	0	-1%	28µM*	-1%	1%	16%
